Experimental data reported in ChEMBL document CHEMBL3988442, “University of Dundee, Small-Polar-MMV Screening Library” (2021).
For some of these results: Measured potencies and affinities stand elsewhere.

Columns and labels:
Design in all cases: scale not given: direction of the effect not stated beside the values
[1] = biological target: Protein translocase subunit SecA (Escherichia coli (strain K12)) (UniProt P10408); test: Assay to Identify E. coli SecA ATPase Inhibitors; type: functional; details: 30 µM
Protein translocase subunit SecA (Escherichia coli (strain K12)), sequence (P10408 whole entry): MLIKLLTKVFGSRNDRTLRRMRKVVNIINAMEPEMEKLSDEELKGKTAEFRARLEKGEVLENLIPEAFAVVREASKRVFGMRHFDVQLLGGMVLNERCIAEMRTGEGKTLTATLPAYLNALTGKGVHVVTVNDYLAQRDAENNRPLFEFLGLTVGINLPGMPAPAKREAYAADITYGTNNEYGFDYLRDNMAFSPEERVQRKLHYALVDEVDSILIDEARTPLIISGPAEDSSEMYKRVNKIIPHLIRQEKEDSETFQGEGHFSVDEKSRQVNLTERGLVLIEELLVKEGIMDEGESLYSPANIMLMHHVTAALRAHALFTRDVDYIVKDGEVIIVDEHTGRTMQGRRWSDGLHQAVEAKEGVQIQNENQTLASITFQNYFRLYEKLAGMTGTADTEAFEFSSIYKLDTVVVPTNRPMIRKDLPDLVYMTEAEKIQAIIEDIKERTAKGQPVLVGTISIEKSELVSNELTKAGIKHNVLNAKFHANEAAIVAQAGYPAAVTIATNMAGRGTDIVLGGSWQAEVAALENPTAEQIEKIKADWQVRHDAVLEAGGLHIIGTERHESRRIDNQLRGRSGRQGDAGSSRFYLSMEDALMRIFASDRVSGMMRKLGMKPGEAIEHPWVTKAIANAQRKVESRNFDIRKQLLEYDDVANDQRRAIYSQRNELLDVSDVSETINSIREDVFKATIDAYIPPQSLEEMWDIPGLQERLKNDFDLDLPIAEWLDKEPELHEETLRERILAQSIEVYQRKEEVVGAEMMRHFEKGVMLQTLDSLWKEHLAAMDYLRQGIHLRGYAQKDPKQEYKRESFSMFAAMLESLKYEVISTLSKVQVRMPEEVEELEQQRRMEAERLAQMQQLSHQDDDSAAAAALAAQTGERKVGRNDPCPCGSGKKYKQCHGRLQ

[2] = biological target: T1, Ubiquitin-activating enzyme e1, putative (Leishmania donovani (strain BPK282A1)) (UniProt E9BSI1); test: Leishmania donovani Ubiquitin Activating Enzyme (LdE1); type: functional; details: 30 µM
T1 sequence (whole entry): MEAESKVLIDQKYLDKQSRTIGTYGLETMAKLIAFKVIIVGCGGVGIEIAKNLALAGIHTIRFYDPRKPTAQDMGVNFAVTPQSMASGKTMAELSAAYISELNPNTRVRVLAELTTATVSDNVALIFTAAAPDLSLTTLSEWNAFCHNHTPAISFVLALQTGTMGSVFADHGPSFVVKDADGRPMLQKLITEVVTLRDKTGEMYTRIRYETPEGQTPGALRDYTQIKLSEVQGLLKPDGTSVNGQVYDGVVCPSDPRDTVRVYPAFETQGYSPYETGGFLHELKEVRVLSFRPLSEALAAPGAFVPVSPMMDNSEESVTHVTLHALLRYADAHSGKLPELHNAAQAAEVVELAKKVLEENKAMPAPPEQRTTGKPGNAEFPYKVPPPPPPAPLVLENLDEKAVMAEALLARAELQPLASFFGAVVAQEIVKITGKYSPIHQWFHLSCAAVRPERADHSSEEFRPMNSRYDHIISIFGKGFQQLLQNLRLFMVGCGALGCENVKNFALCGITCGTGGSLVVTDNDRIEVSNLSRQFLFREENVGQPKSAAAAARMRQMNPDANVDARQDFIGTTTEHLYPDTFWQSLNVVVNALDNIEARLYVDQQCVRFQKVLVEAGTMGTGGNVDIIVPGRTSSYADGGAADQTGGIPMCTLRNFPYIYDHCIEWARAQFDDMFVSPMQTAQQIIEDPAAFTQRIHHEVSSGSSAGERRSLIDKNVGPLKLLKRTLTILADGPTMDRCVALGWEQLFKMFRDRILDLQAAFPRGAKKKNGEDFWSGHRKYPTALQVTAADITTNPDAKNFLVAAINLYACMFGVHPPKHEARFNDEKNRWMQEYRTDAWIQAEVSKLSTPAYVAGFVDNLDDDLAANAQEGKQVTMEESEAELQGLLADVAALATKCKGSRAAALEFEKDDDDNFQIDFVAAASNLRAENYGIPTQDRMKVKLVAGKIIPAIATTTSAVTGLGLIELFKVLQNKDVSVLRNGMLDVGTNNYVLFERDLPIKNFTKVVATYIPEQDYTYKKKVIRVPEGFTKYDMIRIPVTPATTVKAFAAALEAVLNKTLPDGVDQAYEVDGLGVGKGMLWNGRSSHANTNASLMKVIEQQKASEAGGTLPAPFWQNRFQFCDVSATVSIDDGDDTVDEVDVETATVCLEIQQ

[3] = biological target: AMP-activated protein kinase, AMPK (Homo sapiens) (UniProt P54646+O43741+P54619+Q9UGJ0+Q9Y478+Q13131+Q9UGI9); test: AMP-dependent Kinase enzyme assay. An in vitro enzyme assay that detects ADP turnover that is directly proportional to AMPK activity. This uses naive AMPK that is activated during the assay with MK-8722; type: functional; details: 30 µM
[4] = biological target: Sialic acid-binding Ig-like lectin 9 (Homo sapiens) (UniProt Q9Y336); test: Hs-Siglec9 ALPHAscreen SOP 20170721; details: 10 µM
Sialic acid-binding Ig-like lectin 9 (Homo sapiens), sequence (Q9Y336 whole entry): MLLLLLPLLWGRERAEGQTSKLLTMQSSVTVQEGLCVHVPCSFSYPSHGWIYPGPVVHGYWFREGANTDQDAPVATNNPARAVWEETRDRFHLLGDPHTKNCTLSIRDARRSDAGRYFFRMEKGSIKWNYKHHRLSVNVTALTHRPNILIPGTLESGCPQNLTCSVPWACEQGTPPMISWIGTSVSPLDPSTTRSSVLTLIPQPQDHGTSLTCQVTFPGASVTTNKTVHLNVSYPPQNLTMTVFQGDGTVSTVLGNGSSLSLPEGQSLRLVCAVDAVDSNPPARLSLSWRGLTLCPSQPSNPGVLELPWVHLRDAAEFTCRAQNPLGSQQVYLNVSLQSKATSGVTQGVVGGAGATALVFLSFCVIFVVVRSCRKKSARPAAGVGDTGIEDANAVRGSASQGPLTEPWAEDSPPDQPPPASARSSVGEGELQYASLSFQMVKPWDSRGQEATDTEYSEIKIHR

Trypanosoma cruzi = test: Trypanosoma cruzi phosphomannomutase and mannose-1-phosphate guanylyltransferase assay; type: functional; details: 10 µM
[5] = biological target: T2, Arginase-2, mitochondrial (Homo sapiens) (UniProt P78540); test: in vitro enzyme assay to detect the production of urea directly proportional to the activity of Arginase II; type: functional; details: 33.3 µM; also: in the data most compounds retested in dose-response had high values
T2 sequence (whole entry): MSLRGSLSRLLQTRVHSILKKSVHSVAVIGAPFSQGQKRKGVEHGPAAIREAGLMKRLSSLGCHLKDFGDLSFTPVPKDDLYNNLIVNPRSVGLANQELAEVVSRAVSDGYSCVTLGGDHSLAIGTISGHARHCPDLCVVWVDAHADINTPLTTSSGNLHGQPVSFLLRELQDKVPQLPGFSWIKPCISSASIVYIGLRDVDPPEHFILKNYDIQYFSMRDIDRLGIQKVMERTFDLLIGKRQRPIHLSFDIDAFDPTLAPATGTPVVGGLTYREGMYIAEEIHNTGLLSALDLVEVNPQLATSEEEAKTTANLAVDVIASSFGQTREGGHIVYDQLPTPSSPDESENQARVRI

[6] = biological target: T3, Proteasome subunit beta (Trypanosoma cruzi) (UniProt O96673); test: Trypanosoma cruzi proteasome chymotrypsin-like activity (TcProtChymo) assay.; also: in the data most compounds retested in dose-response had high values; type: functional; details: 9.37 µM
T3 sequence (whole entry): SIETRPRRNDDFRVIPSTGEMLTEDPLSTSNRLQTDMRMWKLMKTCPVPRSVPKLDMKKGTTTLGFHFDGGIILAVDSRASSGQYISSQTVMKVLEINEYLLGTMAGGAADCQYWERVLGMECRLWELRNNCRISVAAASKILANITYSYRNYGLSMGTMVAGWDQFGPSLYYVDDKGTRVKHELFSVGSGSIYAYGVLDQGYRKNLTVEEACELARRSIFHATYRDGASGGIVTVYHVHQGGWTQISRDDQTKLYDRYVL

Homo sapiens = species: Homo sapiens; test: To identify inhibition of the IFN signalling (Jak-Stat) pathway via expression of an eGFP reporter gene under the control of an IFN-stimulated response element (ISRE) containing MxA promoter.; type: functional; details: 30 µM
[7] = biological target: T4, Tyrosyl-tRNA synthetase, putative (Trypanosoma cruzi (strain CL Brener)) (UniProt Q4DSP6); test: Trypanosoma cruzi tyrosyl tRNA synthetase (TcYRS) _High Tyrosine SOP; type: functional; details: 30 µM; also: in the data most compounds retested in dose-response had high values
T4 sequence (whole entry): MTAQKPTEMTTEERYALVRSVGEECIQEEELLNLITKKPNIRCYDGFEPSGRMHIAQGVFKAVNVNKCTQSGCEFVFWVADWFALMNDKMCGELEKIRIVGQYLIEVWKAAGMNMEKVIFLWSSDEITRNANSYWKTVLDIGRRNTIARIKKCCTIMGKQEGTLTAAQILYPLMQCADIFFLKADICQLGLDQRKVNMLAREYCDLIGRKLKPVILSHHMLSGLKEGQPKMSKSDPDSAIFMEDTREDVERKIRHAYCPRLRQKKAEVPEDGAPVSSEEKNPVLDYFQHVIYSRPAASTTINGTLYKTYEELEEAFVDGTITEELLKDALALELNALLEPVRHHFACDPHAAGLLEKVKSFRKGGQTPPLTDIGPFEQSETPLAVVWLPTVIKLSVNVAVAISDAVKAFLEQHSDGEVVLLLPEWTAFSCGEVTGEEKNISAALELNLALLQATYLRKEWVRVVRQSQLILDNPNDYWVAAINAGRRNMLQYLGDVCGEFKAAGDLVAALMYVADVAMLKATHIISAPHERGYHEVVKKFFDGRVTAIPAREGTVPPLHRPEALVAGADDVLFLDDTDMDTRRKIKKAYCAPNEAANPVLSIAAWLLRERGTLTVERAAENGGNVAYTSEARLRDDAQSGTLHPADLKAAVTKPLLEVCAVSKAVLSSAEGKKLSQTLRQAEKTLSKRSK

[8] = biological target: T4, Tyrosyl-tRNA synthetase, putative (Trypanosoma cruzi (strain CL Brener)); test: Trypanosoma cruzi tyrosyl tRNA synthetase (TcYRS) SOP; type: functional; details: 30 µM
[9] = biological target: Chromo domain-containing protein 1 (Saccharomyces cerevisiae (strain ATCC 204508 / S288c) (Baker's yeast)) (UniProt P32657); test: ScCHD-1 Enzyme Inhibition Assay; type: functional; details: 30 µM; also: in the data most compounds retested in dose-response had high values
Chromo domain-containing protein 1 (Saccharomyces cerevisiae (strain ATCC 204508 / S288c) (Baker's yeast)), sequence (P32657 whole entry, the tested form may be a part): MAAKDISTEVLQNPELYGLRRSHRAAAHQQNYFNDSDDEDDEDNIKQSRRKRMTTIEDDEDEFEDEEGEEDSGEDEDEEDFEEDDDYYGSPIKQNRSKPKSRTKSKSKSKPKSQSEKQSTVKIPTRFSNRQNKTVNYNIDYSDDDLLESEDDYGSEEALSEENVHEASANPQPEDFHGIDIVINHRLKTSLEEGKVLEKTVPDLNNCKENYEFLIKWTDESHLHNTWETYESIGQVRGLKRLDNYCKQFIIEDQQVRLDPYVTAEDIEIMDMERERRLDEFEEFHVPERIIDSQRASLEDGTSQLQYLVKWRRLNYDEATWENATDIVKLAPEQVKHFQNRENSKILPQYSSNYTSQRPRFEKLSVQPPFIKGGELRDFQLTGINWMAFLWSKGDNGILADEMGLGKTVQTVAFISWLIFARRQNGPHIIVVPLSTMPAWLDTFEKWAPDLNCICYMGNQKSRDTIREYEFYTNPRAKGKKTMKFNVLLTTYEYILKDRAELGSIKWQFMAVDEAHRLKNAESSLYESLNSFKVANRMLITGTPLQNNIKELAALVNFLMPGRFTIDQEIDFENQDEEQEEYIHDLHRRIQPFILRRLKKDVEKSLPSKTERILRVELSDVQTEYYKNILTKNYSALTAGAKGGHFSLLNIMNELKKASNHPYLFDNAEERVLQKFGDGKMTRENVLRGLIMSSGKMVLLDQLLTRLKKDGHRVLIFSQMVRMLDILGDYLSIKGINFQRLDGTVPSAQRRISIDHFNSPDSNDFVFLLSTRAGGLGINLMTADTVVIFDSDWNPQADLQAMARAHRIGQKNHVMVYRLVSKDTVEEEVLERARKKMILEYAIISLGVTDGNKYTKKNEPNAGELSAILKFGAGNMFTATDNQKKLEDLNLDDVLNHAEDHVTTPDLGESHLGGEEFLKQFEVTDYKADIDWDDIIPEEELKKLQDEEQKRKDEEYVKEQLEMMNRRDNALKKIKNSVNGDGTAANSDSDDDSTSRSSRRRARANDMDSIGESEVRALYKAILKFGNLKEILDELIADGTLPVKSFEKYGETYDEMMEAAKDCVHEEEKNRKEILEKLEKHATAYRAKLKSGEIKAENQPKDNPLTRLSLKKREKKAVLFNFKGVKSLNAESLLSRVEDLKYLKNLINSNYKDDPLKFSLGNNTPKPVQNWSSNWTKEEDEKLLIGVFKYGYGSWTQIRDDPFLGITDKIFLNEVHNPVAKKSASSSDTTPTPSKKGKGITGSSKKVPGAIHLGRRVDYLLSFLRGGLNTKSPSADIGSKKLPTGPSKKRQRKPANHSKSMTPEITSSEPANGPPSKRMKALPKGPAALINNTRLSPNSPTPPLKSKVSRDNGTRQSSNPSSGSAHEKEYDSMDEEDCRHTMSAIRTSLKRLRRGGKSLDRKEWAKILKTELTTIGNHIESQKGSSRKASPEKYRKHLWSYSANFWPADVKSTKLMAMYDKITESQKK

Row | Structure (SMILES) | Percent Effect [1] | Percent Effect [2] | Percent Effect [3] | Percent Effect [4] | Percent Effect (Trypanosoma cruzi) | Percent Effect [5] | Percent Effect [6] | Percent Effect (Homo sapiens) | Percent Effect [7] | Percent Effect [8] | Percent Effect [9]
1 | c1coc(CN2Cc3nccn3CC(Cn3cncn3)C2)c1 (stereo not given) | -4.49% | -2.74% | -1.24% | 1.11% | -2.38% | -4.39% | 6.25% | -3.99% | 1.04% | 1.24% | -1.23%
2 | COc1cc(C)c(CN2CCC3(CC2)C(C(=O)O)CC(=O)N3C)cc1C (stereo not given) | -0.465% | 16% | -9.44% | 6.22% | 0.682% | 6.77% | 10.3% | 22.7% | 3.83% | 18.5% | -3.84%
3 | Cc1nc2ccnn2c(C)c1CCC(=O)N1CCC(C(N)=O)CC1 | -6.89% | 2.63% | 0.295% | -2.71% | -5.32% | 2.88% | 5.5% | 4.03% | 5.42% | 1.24% | 1.87%
4 | COCC(=O)N1CCCC1c1ccnc(Nc2cnccn2)n1 (stereo not given) | -3.17% | 12.2% | 9.2% | 8.04% | -0.395% | 0.232% | 10.3% | -10.9% | 12.9% | 22.1% | -7.89%
5 | Cc1ncsc1CN1C[C@@H](OCC2CC2)[C@H]2OCCC[C@H]21 | -6.87% | 8.11% | -8.86% | 32.2% | 4.79% | -0.248% | 24.3% | -4.12% | 5.38% | 16.1% | -8.25%
